In PubChem BioAssay AID1159580 (chemical genetic matrix, 2015):
Where “and” joins values, the source holds several entries; their conditions need not be identical. Identical values can stand only once. The campaign covered roughly 5,500 compounds. About 2,000 (36%) were called active. Not shown: some 18% with an inconclusive outcome. Cut-off read from the data, not from the text of the source: active = normalized growth mostly below about 0.91 (no sharp cut-off); inconclusive = no clear call, values can overlap the other calls; inactive = mostly above about 0.92. This is one part of the list.

Assay: chemical genetic growth profiling, strain panel (AID 1159580);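 note: tested at 20 µM; growth read once vehicle control cultures reached saturation at 30 °C; 1 = growth at the plate median or of vehicle wells; lower values mean less growth of the strain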
Conditions: S. cerevisiae deletion strains, growth OD

Measured: normalized growth

NC12CC3CC(CC(C3)C1)C2
inactive: locus YAL021C, strain ccr4, stronger effect = lower value 0.977 | locus YAL026C, strain drs2, stronger effect = lower value 0.996 | locus YAL030W, strain snc1, stronger effect = lower value 1.01 | locus YAL040C, strain CLN3, stronger effect = lower value 0.968 | locus YBL061C, strain skt5, stronger effect = lower value 1.01 | locus YBR009C, strain hhf1, stronger effect = lower value 0.99 | locus YBR021W, strain FUR4, stronger effect = lower value 0.992 | locus YBR023C, strain chs3, stronger effect = lower value 1.01 | locus YBR171W, strain sec66, stronger effect = lower value 1.01 | locus YBR229C, strain ROT2, stronger effect = lower value 1 | locus YBR231C, strain swc5, stronger effect = lower value 1.03 | locus YBR279W, strain paf1, stronger effect = lower value 0.994 | locus YCL011C, strain gbp2, stronger effect = lower value 0.985 | locus YCL016C, strain dcc1, stronger effect = lower value 0.977 | locus YCL029C, strain bik1, stronger effect = lower value 1.02 | locus YCL061C, strain MRC1 (second series), stronger effect = lower value 0.991 | locus YCL061C, strain MRC1, stronger effect = lower value 1.04 | locus YCL069W, strain vba3, stronger effect = lower value 1.01 | locus YCR088W, strain abp1, stronger effect = lower value 1.01 | locus YDL005C, strain med2, stronger effect = lower value 0.987 | locus YDL035C, strain GPR1, stronger effect = lower value 1.01 | locus YDL040C, strain nat1, stronger effect = lower value 1 | locus YDL074C, strain BRE1, stronger effect = lower value 1.02 | locus YDL101C, strain DUN1, stronger effect = lower value 1.02 | locus YDL134C, strain PPH21, stronger effect = lower value 1 | locus YDL185W, strain tfp1, stronger effect = lower value 1.02 | locus YDL192W, strain arf1, stronger effect = lower value 1.03 | locus YDR001C, strain nth1, stronger effect = lower value 0.995 | locus YDR069C, strain doa4, stronger effect = lower value 1.01 | locus YDR101C, strain arx1, stronger effect = lower value 1.03 | locus YDR137W, strain rgp1, stronger effect = lower value 1.03 | locus YDR150W, strain NUM1, stronger effect = lower value 0.992 | locus YDR159W, strain sac3, stronger effect = lower value 0.989 | locus YDR162C, strain NBP2, stronger effect = lower value 1.02 | locus YDR195W, strain ref2 1 | locus YDR297W, strain sur2, stronger effect = lower value 1.01 | locus YDR318W, strain mcm21, stronger effect = lower value 1.02 | locus YDR334W, strain swr1, stronger effect = lower value 0.994 | locus YDR335W, strain msn5, stronger effect = lower value 1.01 | locus YDR363W, strain ESC2, stronger effect = lower value 1.04 | locus YDR388W, stronger effect = lower value 1.02 | locus YDR392W, strain spt3, stronger effect = lower value 0.96 | locus YDR502C, strain sam2, stronger effect = lower value 1.01 | locus YEL003W, strain gim4, stronger effect = lower value 1.03 | locus YEL037C, strain rad23, stronger effect = lower value 0.995 | locus YEL061C, strain CIN8 (second series), stronger effect = lower value 0.998 | locus YEL061C, strain CIN8, stronger effect = lower value 1.01 | locus YER002W, strain NOP16, stronger effect = lower value 0.993 | locus YER015W, strain faa2, stronger effect = lower value 1.01 | locus YER016W, strain bim1, stronger effect = lower value 0.996 | locus YER110C, stronger effect = lower value 1.03 | locus YER111C, strain swi4, stronger effect = lower value 0.998 | locus YER155C, strain BEM2 (second series), stronger effect = lower value 1.05 | locus YER155C, strain BEM2, stronger effect = lower value 0.998 | locus YER167W, strain BCK2, stronger effect = lower value 1 | locus YFR010W, strain ubp6, stronger effect = lower value 1.01 | locus YGL078C, strain dbp3, stronger effect = lower value 1.02 | locus YGL086W, strain mad1, stronger effect = lower value 1.01 | locus YGL167C, strain pmr1, stronger effect = lower value 1 | locus YGL173C, strain kem1, stronger effect = lower value 1.03 | locus YGL227W, strain vid30, stronger effect = lower value 1 | locus YGL240W, strain doc1, stronger effect = lower value 1.04 | locus YGL248W, strain PDE1, stronger effect = lower value 1.03 | locus YGL253W, strain hxk2, stronger effect = lower value 0.98 | locus YGR078C, strain PAC10, stronger effect = lower value 0.999 | locus YGR135W, strain pre9, stronger effect = lower value 1.01 | locus YGR229C, strain SMI1, stronger effect = lower value 1.01 | locus YGR252W, strain gcn5, stronger effect = lower value 1.03 | locus YHR013C, strain ard1, stronger effect = lower value 1 | locus YHR027C, strain rpn1, stronger effect = lower value 0.996 | locus YHR030C, strain SLT2, stronger effect = lower value 1 | locus YHR079C, strain IRE1 (second series), stronger effect = lower value 1.03 | locus YHR079C, strain IRE1, stronger effect = lower value 1.02 | locus YHR094C, strain hxt1, stronger effect = lower value 1.01 | locus YHR129C, strain ARP1, stronger effect = lower value 1.01 | locus YHR142W, strain chs7, stronger effect = lower value 0.995 | locus YHR200W, strain rpn10, stronger effect = lower value 1.02 | locus YIL066C, strain RNR3, stronger effect = lower value 1.02 | locus YIL073C, strain SPO22, stronger effect = lower value 1.11 | locus YIL125W, strain kgd1, stronger effect = lower value 1.02 | locus YIR030C, strain dcg1, stronger effect = lower value 1.02 | locus YJL092W, strain hpr5, stronger effect = lower value 1.01 | locus YJL095W, strain BCK1 (second series), stronger effect = lower value 1.01 | locus YJL095W, strain BCK1, stronger effect = lower value 1.02 and 1.03 | locus YJL115W, strain asf1, stronger effect = lower value 0.999 | locus YJL129C, strain trk1, stronger effect = lower value 1.01 | locus YJL134W, strain LCB3, stronger effect = lower value 1.01 | locus YJL154C, strain vps35, stronger effect = lower value 0.998 | locus YJL164C, strain tpk1, stronger effect = lower value 0.98 | locus YJL166W, strain qcr8, stronger effect = lower value 1.04 | locus YJL168C, strain set2, stronger effect = lower value 1.02 | locus YJL187C, strain SWE1 (second series), stronger effect = lower value 1.03 | locus YJL187C, strain SWE1, stronger effect = lower value 1.01 | locus YJR043C, strain POL32, stronger effect = lower value 0.986 | locus YJR066W, strain TOR1, stronger effect = lower value 0.988 | locus YJR075W, strain HOC1, stronger effect = lower value 1.02 | locus YKL009W, strain mrt4, stronger effect = lower value 1.02 | locus YKL068W, stronger effect = lower value 1.01 | locus YKL085W, strain MDH1 (second series), stronger effect = lower value 1.01 | locus YKL085W, strain MDH1, stronger effect = lower value 1.01 | locus YKL160W, strain elf1, stronger effect = lower value 1.02 | locus YKR001C, strain vps1, stronger effect = lower value 1.01 | locus YKR026C, strain gcn3, stronger effect = lower value 1 | locus YKR091W, strain srl3, stronger effect = lower value 1 | locus YLL001W, strain dnm1, stronger effect = lower value 1.02 | locus YLL026W, stronger effect = lower value 1.01 | locus YLL041C, strain sdh2, stronger effect = lower value 0.993 | locus YLR027C, strain aat2, stronger effect = lower value 1.01 | locus YLR039C, strain RIC1, stronger effect = lower value 1.04 | locus YLR058C, strain SHM2, stronger effect = lower value 1.02 | locus YLR102C, strain apc9, stronger effect = lower value 1.02 | locus YLR113W, strain HOG1, stronger effect = lower value 1.04 | locus YLR221C, strain rsa3, stronger effect = lower value 0.986 | locus YLR258W, strain gsy2, stronger effect = lower value 0.993 | locus YLR262C, strain YPT6 (second series), stronger effect = lower value 1.03 | locus YLR262C, strain YPT6, stronger effect = lower value 1.07 | locus YLR268W, strain sec22, stronger effect = lower value 1.02 | locus YLR320W, strain mms22, stronger effect = lower value 0.977 | locus YLR330W, strain CHS5, stronger effect = lower value 1.01 | locus YLR342W, strain FKS1 (second series), stronger effect = lower value 0.997 | locus YLR342W, strain FKS1, stronger effect = lower value 1.03 | locus YLR357W, strain rsc2, stronger effect = lower value 0.993 | locus YLR370C, strain arc18, stronger effect = lower value 1 | locus YLR371W, strain rom2, stronger effect = lower value 1.02 | locus YLR384C, strain iki3, stronger effect = lower value 0.998 | locus YLR418C, strain cdc73, stronger effect = lower value 1.04 | locus YML016C, strain PPZ1, stronger effect = lower value 1.01 | locus YML032C, strain rad52, stronger effect = lower value 1.01 | locus YML120C, strain ndi1, stronger effect = lower value 1.03 | locus YML124C, strain tub3, stronger effect = lower value 1.02 | locus YMR058W, strain fet3, stronger effect = lower value 1.01 | locus YMR078C, strain ctf18, stronger effect = lower value 1.04 | locus YMR125W, strain sto1, stronger effect = lower value 0.999 | locus YMR129W, stronger effect = lower value 1 | locus YMR205C, strain PFK2, stronger effect = lower value 1.01 | locus YMR223W, strain ubp8, stronger effect = lower value 1.02 | locus YMR231W, strain pep5, stronger effect = lower value 0.999 | locus YMR307W, strain GAS1, stronger effect = lower value 0.933 | locus YNL067W, strain RPL9B, stronger effect = lower value 1.03 | locus YNL071W, strain lat1, stronger effect = lower value 0.989 | locus YNL128W, strain TEP1, stronger effect = lower value 0.983 | locus YNL153C, strain GIM3, stronger effect = lower value 1 | locus YNL175C, strain NOP13, stronger effect = lower value 0.996 | locus YNL183C, strain NPR1, stronger effect = lower value 0.972 | locus YNL197C, strain WHI3, stronger effect = lower value 0.978 | locus YNL209W, strain ssb2, stronger effect = lower value 0.989 | locus YNL224C, strain SQS1, stronger effect = lower value 1.01 | locus YNL233W, strain BNI4, stronger effect = lower value 1.02 | locus YNL248C, strain rpa49, stronger effect = lower value 0.994 | locus YNL250W, strain rad50, stronger effect = lower value 1.04 | locus YNL271C, strain bni1, stronger effect = lower value 1.03 | locus YNL298W, strain CLA4, stronger effect = lower value 1.02 | locus YNL307C, strain MCK1, stronger effect = lower value 1.03 | locus YNL322C, strain KRE1 (second series), stronger effect = lower value 0.999 | locus YNL322C, strain KRE1, stronger effect = lower value 1 | locus YNR049C, strain mso1, stronger effect = lower value 1 | locus YNR052C, strain pop2, stronger effect = lower value 1.02 | locus YOL006C, strain TOP1, stronger effect = lower value 1.1 | locus YOL012C, strain htz1 1.89 | locus YOL147C, strain pex11, stronger effect = lower value 1.03 | locus YOR001W, strain rrp6, stronger effect = lower value 1.05 | locus YOR061W, strain CKA2, stronger effect = lower value 1.02 | locus YOR069W, strain VPS5, stronger effect = lower value 1.01 | locus YOR070C, strain gyp1, stronger effect = lower value 0.99 | locus YOR080W, strain dia2, stronger effect = lower value 1.01 | locus YOR083W, strain WHI5 (second series), stronger effect = lower value 1 | locus YOR083W, strain WHI5, stronger effect = lower value 0.994 | locus YOR106W, strain vam3, stronger effect = lower value 1.04 | locus YOR136W, strain idh2, stronger effect = lower value 1.03 | locus YOR144C, strain elg1, stronger effect = lower value 1.02 | locus YOR184W, strain ser1, stronger effect = lower value 1.02 | locus YOR231W, strain MKK1, stronger effect = lower value 1.02 | locus YOR265W, strain rbl2, stronger effect = lower value 1.01 | locus YOR270C, strain vph1, stronger effect = lower value 1.03 | locus YOR290C, strain snf2, stronger effect = lower value 0.97 | locus YOR316C, strain cot1, stronger effect = lower value 1.02 | locus YPL051W, strain arl3, stronger effect = lower value 1.02 | locus YPL055C, strain LGE1, stronger effect = lower value 1.01 | locus YPL078C, strain atp4, stronger effect = lower value 1.05 | locus YPL106C, strain sse1, stronger effect = lower value 0.986 | locus YPL240C, strain hsp82, stronger effect = lower value 1.01 | locus YPL241C, strain CIN2, stronger effect = lower value 1 | locus YPL256C, strain CLN2, stronger effect = lower value 1.02 | locus YPR119W, strain clb2, stronger effect = lower value 1.02 | locus YPR141C, strain kar3, stronger effect = lower value 1.03 | locus YPR163C, strain tif3, stronger effect = lower value 1.02 | locus YPR167C, strain met16, stronger effect = lower value 1.03 | strain wtn01, stronger effect = lower value 1.01
